# Reference: PubChem BioAssay (EPA / NIEHS)
# Several values for one entry are separate records, joined by “and”; a condition that tells them apart may be missing. Identical values can stand only once. Results filed as inconclusive are left out. Some structures have more than one record in an assay (separate samples or runs), and their calls can disagree. Activity calls are given as the source filed them. The calls were made as follows, unless noted: active = hit-call score of the fitted dose curve at least 0.9, where 1 is the maximum; inactive = score below 0.9.
# Columns and labels:
# [1] = CCTE_Mundy_HCI_hNP1_CellTiter: CCTE's Cell Titer-Glo 2 Assay in human neuroprogenitor cells for Viability, Mundy Lab (AID 2284241; active = hit-call score of the fitted dose curve at least 0.9, where 1 is the maximum)
# Summary of the method: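 Measures ATP content in human neural progenitors derived from WA09 embryonic cells. Read-out at 26.5 hours after dosing, with DMSO serving as the negative control and baseline.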
# [2] = read-out: Interleukin 17F (IL17F), IL17F (gene 112744); test: BSK_BT_xIL17F: BioMAP Diversity Plus: BT Assay for Interleukin 17F (IL17F) Biomarker Activity (AID 2284243); settings: primary human B cells with PBMC
# Summary of the method: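 Luminex readout of IL-17F secretion, 24 h; cells: human B cells with PBMC; positive-direction analysis, DMSO control.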
# [3] = read-out: Actin alpha 1 (ACTA1), ACTA1 (gene 58); test: BSK_MyoF_ACTA1: BioMAP Diversity Plus: MyoF Assay for Actin alpha 1 (ACTA1) Biomarker Activity (AID 2284244); settings: primary human lung fibroblasts
# Summary of the method: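 alpha-SMA levels read by ELISA against DMSO baseline, 24 h post-dose, in primary human lung fibroblasts. Parallel cultures stained with 0.1% SRB after 10% TCA fixation (560 nm) to flag overt cytotoxicity.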
# [4] = read-out: Interleukin 2 (IL2), IL2 (gene 3558); test: BSK_BT_xIL2: BioMAP Diversity Plus: BT Assay for Interleukin 2 (IL2) Biomarker Activity (AID 2284245); settings: primary human B cells with PBMC
# Summary of the method: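 Secreted IL-2 was read by Luminex xMAP from B cells co-cultured with PBMC (human primary) 24 h post-dosing; activity was analysed as gain of signal relative to DMSO vehicle.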
# [5] = read-out: Basic fibroblast growth factor (bFGF), FGF2 (gene 2247); test: BSK_MyoF_bFGF: BioMAP Diversity Plus: MyoF Assay for Basic fibroblast growth factor (bFGF) Biomarker Activity (AID 2284246); settings: primary human lung fibroblasts
# Summary of the method: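 bFGF was measured by ELISA in primary human lung fibroblasts 24 h after chemical addition. Signal was analysed as positive-direction change relative to DMSO baseline.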
# [6] = read-out: Collagen IV, COL4A1 (gene 1282); test: BSK_MyoF_CollagenIV: BioMAP Diversity Plus: MyoF Assay for Collagen IV Biomarker Activity (AID 2284247); settings: primary human lung fibroblasts
# Summary of the method: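 Collagen IV quantified by ELISA in human lung fibroblast cultures 24 h after chemical treatment, with DMSO as baseline. Parallel SRB staining (0.1% SRB after TCA fixation, 560 nm) flags overt cytotoxicity.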
# [7] = read-out: Monokine induced gamma interferon (MIG), CXCL9 (gene 4283); test: BSK_KF3CT_MIG: BioMAP Diversity Plus: KF3CT Assay for Monokine induced gamma interferon (MIG) Biomarker Activity (AID 2284248); settings: primary human keratinocytes with fibroblasts
# Summary of the method: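 MIG in dosed human skin co-cultures was measured by ELISA at 24 h, relative to DMSO.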
# [8] = read-out: Collagen I, COL1A1 (gene 1277); test: BSK_hDFCGF_CollagenI: BioMAP Diversity Plus: hDFCGF Assay for Collagen I Biomarker Activity (AID 2284250); settings: primary human foreskin fibroblasts
# Summary of the method: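 Collagen I quantified by ELISA 24 h after chemical dosing of human dermal fibroblast primary cells, with parallel SRB staining (0.1%, TCA-fixed, 560 nm) for overt cytotoxicity.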
# [9] = read-out: Interferon-inducible T-cell alpha chemoattractant (ITAC), CXCL11 (gene 6373); test: BSK_hDFCGF_ITAC: BioMAP Diversity Plus: hDFCGF Assay for Interferon-inducible T-cell alpha chemoattractant (ITAC) Biomarker Activity (AID 2284251); settings: primary human foreskin fibroblasts
# Summary of the method: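 Chemical dosing of primary human foreskin fibroblast cultures preceded ELISA measurement of I-TAC at 24 h. Response was analysed in the positive direction using DMSO as baseline, while parallel SRB staining measured cytotoxicity.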
# [10] = read-out: Plasminogen activator inhibitor-1 (PAI1), SERPINE1 (gene 5054); test: BSK_KF3CT_PAI1: BioMAP Diversity Plus: KF3CT Assay for Plasminogen activator inhibitor-1 (PAI1) Biomarker Activity (AID 2284252); settings: primary human keratinocytes with fibroblasts
# Summary of the method: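 PAI-1 levels quantified by ELISA after 24 h compound exposure of primary human skin keratinocytes co-cultured with fibroblasts. Activity is the gain relative to DMSO; cytotoxicity tracked in parallel cultures via SRB staining.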
# [11] = read-out: Monocyte Chemoattractant Protein-1 (MCP1), CCL2 (gene 6347); test: BSK_IMphg_MCP1: BioMAP Diversity Plus: IMphg Assay for Monocyte Chemoattractant Protein-1 (MCP1) Biomarker Activity (AID 2284253); settings: primary human endothelial cells with macrophages
# Summary of the method: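 ELISA readout of MCP-1 at 24 hours in IMphg co-cultures of venular endothelial cells and macrophages, normalised to DMSO; parallel cultures stained with sulforhodamine B for overt cytotoxicity.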
# [12] = read-out: Interleukin-8 (IL8), CXCL8 (gene 3576); test: BSK_KF3CT_IL8: BioMAP Diversity Plus: KF3CT Assay for Interleukin-8 (IL8) Biomarker Activity (AID 2284254); settings: primary human keratinocytes with fibroblasts
# Summary of the method: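 Using parallel SRB-stained cultures to flag overt toxicity, the study quantified IL-8 by ELISA in human keratinocyte–foreskin fibroblast co-cultures 24 h after dosing, with DMSO as negative control and baseline.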
# [13] = read-out: Plasminogen activator inhibitor-1 (PAI1), SERPINE1 (gene 5054); test: BSK_MyoF_PAI1: BioMAP Diversity Plus: MyoF Assay for Plasminogen activator inhibitor-1 (PAI1) Biomarker Activity (AID 2284256); settings: primary human lung fibroblasts;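 as to outcome: PAI-1 protein level measured by ELISA in fibroblast cultures; PAI-1 read 24 h after compound addition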
# Summary of the method: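 In this multiplexed primary-cell system, fibroblasts from human lung received compound for 24 h before ELISA detection of PAI-1; overt toxicity was checked by SRB (0.1%, TCA-fixed, 560 nm) in parallel wells.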
# CD69, CD69 (gene 969) = test: BSK_IMphg_CD69: BioMAP Diversity Plus: IMphg Assay for CD69 Biomarker Activity (AID 2284257); settings: primary human endothelial cells with macrophages
# Summary of the method: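 Readout is ELISA for CD69 in primary human venular endothelial cell/macrophage co-culture, taken at 24 h post-dosing. SRB staining of parallel cultures gauged overt cytotoxicity; signal increase versus DMSO defined activity.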
# [14] = read-out: Eotaxin 3, CCL26 (gene 10344); test: BSK_BF4T_Eotaxin3: BioMAP Diversity Plus: BF4T Assay for Eotaxin 3 Biomarker Activity (AID 2284258); settings: primary human bronchial epithelial cells with fibroblasts
# Summary of the method: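 ELISA measurement of Eotaxin-3 after 24 h chemical exposure in a bronchial epithelial/dermal fibroblast co-culture, with DMSO as baseline. Parallel SRB staining (0.1% SRB after 10% TCA fixation, 560 nm) flagged overt cytotoxicity.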
# [15] = read-out: Monocyte Chemoattractant Protein-1 (MCP1), CCL2 (gene 6347); test: BSK_BF4T_MCP1: BioMAP Diversity Plus: BF4T Assay for Monocyte Chemoattractant Protein-1 (MCP1) Biomarker Activity (AID 2284259); settings: primary human bronchial epithelial cells with fibroblasts
# Summary of the method: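 MCP-1 ELISA readout taken 24 h after dosing in the BF4T system (bronchial epithelial cells plus dermal fibroblasts). Parallel SRB total-protein staining flagged cytotoxicity; DMSO served as baseline, positive fitting direction.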
# [16] = read-out: Intercellular Adhesion Molecule 1 (ICAM1), ICAM1 (gene 3383); test: BSK_BF4T_ICAM1: BioMAP Diversity Plus: BF4T Assay for Intercellular Adhesion Molecule 1 (ICAM1) Biomarker Activity (AID 2284260); settings: primary human bronchial epithelial cells with fibroblasts
# Summary of the method: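 ICAM-1 levels measured by ELISA after 24 h chemical treatment of bronchial epithelial cell/dermal fibroblast co-cultures, read against DMSO baseline. Overt cytotoxicity checked in parallel cultures by sulforhodamine B staining.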
# [17] = CCTE_Mundy_HCI_Cortical_Synap_Neur_Matur_NeuronCount: CCTE's Synaptogenesis and Neurite Maturation Assay in rat cortical cells for Neuron Count, Mundy Lab (AID 2284242; active = hit-call score of the fitted dose curve at least 0.9, where 1 is the maximum)
# Summary of the method: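 Neuron counts come from automated high-content imaging of Hoechst nuclei and MAP2/synaptophysin immunostaining at DIV 12, with loss of signal judged against DMSO. Cultures of rat cortical cells had glial growth arrested by AraC at DIV 5; chemical exposure began DIV 7.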
# [18] = read-out: Vascular cell adhesion molecule 1 (VCAM1), VCAM1 (gene 7412); test: BSK_BF4T_VCAM1: BioMAP Diversity Plus: BF4T Assay for Vascular cell adhesion molecule 1 (VCAM1) Biomarker Activity (AID 2284249); settings: primary human bronchial epithelial cells with fibroblasts
# Summary of the method: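 Cell-surface VCAM-1 quantified by ELISA after 24 h chemical exposure of human bronchial epithelial/dermal fibroblast co-cultures, with SRB staining in parallel wells for cytotoxicity; DMSO baseline, positive-direction fitting.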
compound,measurement,setting,value
FC(F)(F)C(F)(F)C(F)(F)C(F)(F)CCI,outcome,[1],inactive
same,outcome,[2],inactive
same,outcome,[3],inactive
same,outcome,[4],inactive
same,outcome,[5],inactive
same,outcome,[6],inactive
same,outcome,[7],inactive
same,outcome,[8],inactive
same,outcome,[9],inactive
same,outcome,[10],inactive
same,outcome,[11],inactive
same,outcome,[12],inactive
same,outcome,[13],inactive
same,outcome,"CD69, CD69 (gene 969)",inactive
same,outcome,[14],inactive
same,AC50,[15],7.18 µM (active)
same,outcome,[15],inactive
same,outcome,[16],inactive
O=S(=O)(OCC(F)F)C(F)(F)F,outcome,[2],inactive
same,outcome,[3],inactive
same,outcome,[4],inactive
same,outcome,[5],inactive
same,outcome,[6],inactive
same,outcome,[7],inactive
same,outcome,[8],inactive
same,outcome,[9],inactive
same,AC50,[10],324 nM (active)
same,outcome,[10],inactive
same,outcome,[11],inactive
same,outcome,[12],inactive
same,outcome,[13],inactive
same,outcome,"CD69, CD69 (gene 969)",inactive
same,outcome,[14],inactive
same,outcome,[15],inactive
same,outcome,[16],inactive
OC[C@@H](O)[C@@H](O)[C@H](O)[C@@H](O)CO,outcome,[17],inactive
O=C(O)C(F)(F)C(F)(F)C(F)(F)F,outcome,[1],inactive
same,outcome,[2],inactive
same,outcome,[3],inactive
same,outcome,[4],inactive
same,outcome,[5],inactive
same,outcome,[6],inactive
same,outcome,[7],inactive
same,outcome,[8],inactive
same,outcome,[9],inactive
same,outcome,[10],inactive
same,outcome,[11],inactive
same,outcome,[12],inactive
same,outcome,[13],inactive
same,outcome,"CD69, CD69 (gene 969)",inactive
same,outcome,[14],inactive
same,outcome,[15],inactive
same,outcome,[16],inactive
O=C(O)C(F)(OC(F)(F)C(F)(OC(F)(F)C(F)(OC(F)(F)C(F)(F)C(F)(F)F)C(F)(F)F)C(F)(F)F)C(F)(F)F (stereo unspecified),outcome,[2],inactive
same,outcome,[3],inactive
same,outcome,[4],inactive
same,outcome,[5],inactive
same,outcome,[6],inactive
same,outcome,[7],inactive
same,outcome,[18],inactive
same,outcome,[8],inactive
same,outcome,[9],inactive
same,outcome,[10],inactive
same,outcome,[11],inactive
same,outcome,[12],inactive
same,outcome,[13],inactive
same,outcome,"CD69, CD69 (gene 969)",inactive
same,outcome,[14],inactive
same,outcome,[15],inactive
same,outcome,[16],inactive
O=C(O)C(F)(F)C(F)(F)C(F)F,outcome,[2],inactive
same,outcome,[3],inactive
same,outcome,[4],inactive
same,outcome,[5],inactive
same,outcome,[6],inactive
same,outcome,[7],inactive
same,outcome,[18],inactive
same,outcome,[8],inactive
same,outcome,[9],inactive
same,outcome,[10],inactive
same,outcome,[11],inactive
same,outcome,[12],inactive
same,outcome,[13],inactive
same,outcome,"CD69, CD69 (gene 969)",inactive
same,outcome,[14],inactive
same,outcome,[15],inactive
same,outcome,[16],inactive
OCCCC(F)(F)C(F)(F)C(F)(F)C(F)(F)C(F)(F)C(F)(F)C(F)(F)F,outcome,[1],inactive
same,AC50,[2],17.8 µM (active) and 18.5 µM (active)
same,AC50,[3],37.7 µM (active) and 44.6 µM (active)
same,AC50,[4],20.5 µM (active) and 33.2 µM (active)
same,AC50,[5],50.9 µM (active) and 57.8 µM (active)
same,AC50,[6],49.5 µM (active) and 48.3 µM (active)
same,AC50,[7],25.7 µM (active) and 54.8 µM (active)
same,AC50,[8],15.8 µM (active) and 7.13 µM (active)
same,AC50,[9],13 µM (active) and 11.8 µM (active)
same,AC50,[10],21.7 µM (active) and 46.1 µM (active)
same,AC50,[11],52 µM (active) and 24.2 µM (active)
same,AC50,[12],49.3 µM (active) and 46.4 µM (active)
same,AC50,[13],51.2 µM (active) and 52.2 µM (active)
same,AC50,"CD69, CD69 (gene 969)",50 µM (active)
same,outcome,"CD69, CD69 (gene 969)",inactive
same,AC50,[14],52.3 µM (active)
same,outcome,[14],inactive
same,AC50,[15],38.4 µM (active) and 43.2 µM (active)
same,AC50,[16],23.7 µM (active) and 34 µM (active)
